Reference: PubChem BioAssay (NCI)
Compounds without any hit were thinned out: in the full panel of roughly 79,000, 15% have a hit. Calls of active or inactive are those of the source. Cut-off read from the data, not from the text of the source: active = growth inhibition above about 70%; inactive = the rest.

Tests used:
[1] = NCI Yeast Anticancer Drug Screen. Data for the rad52 strain (AID 147);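 note: 0% = growth of vehicle-treated control cultures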; settings: S. cerevisiae rad52 mutant growth inhibition, hits give high values
Summary of the method: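 Inhibition of yeast growth, referenced to vehicle controls, was the measured output for a strain with defective DNA damage repair.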

[2] = NCI Yeast Anticancer Drug Screen. Data for the wt1 strain (AID 149);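 note: 0% = growth of vehicle-treated wt1 cultures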; settings: S. cerevisiae wt1 strain (SPY 50644) growth inhibition, hits give high values
Summary of the method: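 wt1 strain grown with compound or vehicle; inhibition taken from the growth difference.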

[3] = NCI Yeast Anticancer Drug Screen. Data for the mgt1 strain (AID 153); settings: S. cerevisiae mgt1 mutant growth inhibition, hits give high values
Summary of the method: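 In the mgt1 strain, test compounds were added and growth inhibition was determined relative to vehicle-treated controls.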

[4] = NCI Yeast Anticancer Drug Screen. Data for the rad50 strain (AID 155);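 note: 0% = growth of vehicle-only cultures of the same strain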; settings: S. cerevisiae rad50 strain growth inhibition, hits give high values
Summary of the method: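 DNA repair mutant yeast, compound exposure, growth read-out; inhibition is taken relative to vehicle.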

[5] = NCI Yeast Anticancer Drug Screen. Data for the mec2-1 strain (AID 157); settings: S. cerevisiae mec2-1 strain, hits give high values
Summary of the method: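 Each compound was tested on mec2-1 yeast, a strain altered in DNA damage repair or cell cycle control. Growth inhibition is reported relative to vehicle.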

[6] = NCI Yeast Anticancer Drug Screen. Data for the rad14 strain (AID 159);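 note: 0% = growth of vehicle-treated control cultures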; settings: S. cerevisiae rad14 strain growth inhibition, hits give high values
Summary of the method: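 DNA repair-defective yeast, compound-exposed; % growth inhibition derived by comparison with vehicle-treated controls.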

[7] = NCI Yeast Anticancer Drug Screen. Data for the sgs1 mgt1 strain (AID 161);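 note: 0% = growth of cultures given vehicle only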; settings: S. cerevisiae sgs1 mgt1 strain, hits give high values
Summary of the method: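 Read-out: growth inhibition vs vehicle controls. Cells: mutant yeast strain deficient in DNA damage repair.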

[8] = NCI Yeast Anticancer Drug Screen. Data for the CLN2oe strain (AID 163);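 note: 0% = growth of vehicle-only control cultures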; settings: S. cerevisiae CLN2oe strain, hits give high values
Summary of the method: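 First, the altered yeast strain was treated with each compound; second, its growth was measured; finally, inhibition was derived by comparison with vehicle controls.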

[9] = NCI Yeast Anticancer Drug Screen. Data for the cln2 rad14 strain (AID 165);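 note: 0% = growth equal to vehicle treated cultures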; settings: S. cerevisiae cln2 rad14 strain, hits give high values
Summary of the method: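 Test compounds were added to cln2 rad14 yeast cultures; inhibition of growth was then determined by comparison with vehicle treatment.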

[10] = NCI Yeast Anticancer Drug Screen. Data for the bub3 strain (AID 167); settings: S. cerevisiae bub3 mutant strain, hits give high values
Summary of the method: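 In this screen, a yeast mutant lacking normal mitotic checkpoint function is challenged with compound. Relative growth versus vehicle gives the inhibition value.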

[11] = NCI Yeast Anticancer Drug Screen. Data for the wt2 strain (AID 169);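 note: 0% = growth of vehicle-treated yeast cultures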; settings: S. cerevisiae wt2 strain growth inhibition, hits give high values
Summary of the method: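 The panel's yeast strains carry defined changes in DNA repair or cell cycle genes. Each strain is grown with compound, and growth loss is scored relative to vehicle.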

[12] = NCI Yeast Anticancer Drug Screen. Data for the mlh1 strain (AID 171);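 note: 0% = growth of vehicle-treated control cultures of the same strain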; settings: S. cerevisiae mlh1 strain growth inhibition, hits give high values
Summary of the method: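 Inhibition values reflect reduced yeast growth in the presence of compound, referenced to vehicle controls, using a strain chosen for its alteration in DNA repair or cell cycle control.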

[13] = NCI Yeast Anticancer Drug Screen. Data for the sgs1 strain (AID 173);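 note: 0% = growth of vehicle-only control cultures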; settings: S. cerevisiae sgs1 mutant, hits give high values
Summary of the method: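 Vehicle-treated cultures served as reference for growth inhibition of a yeast strain altered in DNA damage repair or cell cycle control after compound exposure.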

[14] = NCI Yeast Anticancer Drug Screen. Data for the mlh1 rad18 strain (AID 175); settings: S. cerevisiae mlh1 rad18 strain growth inhibition, hits give high values
Summary of the method: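 Inhibition values reflect reduced growth of mutant yeast versus vehicle-treated controls following compound exposure; the mutations affect DNA damage repair.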

[15] = NCI Yeast Anticancer Drug Screen. Data for the rad18 strain (AID 177); settings: S. cerevisiae rad18 mutant growth inhibition, hits give high values
Summary of the method: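 Steps: expose repair-mutant yeast to compound; measure growth; express as inhibition relative to vehicle control.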

[16] = at 5.0 µM (retest, dose inferred, filed as 0.5)
[17] = at 50.0 µM (retest, dose inferred, filed as 5.0)

Measured: growth inhibition

CCC1(O)C(=O)OCc2c1cc1n(c2=O)Cc2cc3cc(Cl)ccc3nc2-1 (stereo not drawn)
active: [1]; at 1.2 µM 94% | [1]; at 3.7 µM 95% | [1]; at 11.0 µM 95% | [1]; at 33.0 µM 95% | [1]; at 100.0 µM 92% | [4]; at 1.2 µM 96% | [4]; at 3.7 µM 94% | [4]; [16] 97% | [4]; at 11.0 µM 95% | [4]; at 33.0 µM 93% | [4]; [17] 92% | [4]; at 50.0 µM 93.7% | [4]; at 100.0 µM 78% | [5]; at 3.7 µM 88% | [5]; [16] 87% | [5]; at 11.0 µM 93% | [5]; at 33.0 µM 92% | [5]; [17] 88% | [5]; at 50.0 µM 92.7% | [5]; at 100.0 µM 89% | [7]; [17] 84% | [12]; at 100.0 µM 74% | [13]; at 33.0 µM 83% | [13]; at 100.0 µM 80% | [15]; at 100.0 µM 71%
inactive: [2]; at 1.2 µM 3% | [2]; at 3.7 µM 0% | [2]; at 11.0 µM 16% | [2]; at 33.0 µM 43% | [2]; at 100.0 µM 65% | [3]; at 1.2 µM 13% | [3]; at 3.7 µM 19% | [3]; at 11.0 µM 30% | [3]; at 33.0 µM 57% | [3]; at 100.0 µM 67% | [5]; at 1.2 µM 60% | [6]; at 1.2 µM 12% | [6]; at 3.7 µM 19% | [6]; at 11.0 µM 35% | [6]; at 33.0 µM 59% | [6]; at 100.0 µM 69% | [7]; [16] 62% | [7]; at 50.0 µM 40.2% | [8]; at 1.2 µM 6% | [8]; at 3.7 µM 14% | [8]; at 11.0 µM 33% | [8]; at 33.0 µM 47% | [8]; at 100.0 µM 59% | [9]; [16] 24% | [9]; [17] 48% | [9]; at 50.0 µM 45.9% | [10]; at 1.2 µM -6% | [10]; at 3.7 µM 6% | [10]; [16] -2% | [10]; at 11.0 µM 24% | [10]; at 33.0 µM 44% | [10]; [17] 31% | [10]; at 50.0 µM -5.7% | [10]; at 100.0 µM 62% | [11]; at 1.2 µM 4% | [11]; at 3.7 µM 19% | [11]; at 11.0 µM 20% | [11]; at 33.0 µM 31% | [11]; at 100.0 µM 47% | [12]; at 1.2 µM 3% | [12]; at 3.7 µM 8% | [12]; at 11.0 µM 36% | [12]; at 33.0 µM 65% | [13]; at 1.2 µM 31% | [13]; at 3.7 µM 46% | [13]; at 11.0 µM 69% | [14]; [16] 45% | [14]; [17] 60% | [14]; at 50.0 µM 52.5% | [15]; at 1.2 µM 14% | [15]; at 3.7 µM 14% | [15]; at 11.0 µM 34% | [15]; at 33.0 µM 64%
